# PubChem BioAssay
# Records with an inconclusive call do not appear. The source made the active and inactive calls.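 The calls were made as follows, unless noted: active = viability at or under a set limit in both replicates, limit being median viability minus 3 SD (cut at about 48% in these data, passing the limit was not always enough); inconclusive = at or under the limit in just one replicate; inactive = at or above the limit in both replicates.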
# Key:
# [1] = Her2 expression decrease, cell viability multiplex – SKBR3 breast tumor cells, AlphaScreen, ATP viability, primary screen (AID 461;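 active = Her2 level under about 52% in both replicate screens, with viability over 70% of control, limit read from the data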;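 as to Her2 level: lower value means less Her2 protein in the cells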;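 as to viability: percent of carrier control wells set as 100% viability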); conditions: SKBR3 Her2 protein level, 18-24 h, measured here: SKBR3 viability, ATP luminescence, at 10 µM
# [2] = biological target: Receptor tyrosine-protein kinase erbB-2 (Homo sapiens) (UniProt P04626); test: as above; conditions: 18-24 h, at 10 µM, stronger effect = lower value
# [3] = reduced viability of SK-BR-3 breast cancer cells – cell-based, 24 h, human, pilot screen (AID 572;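 active = viability at or below 10% of carrier control in both of two separate runs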;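 also: compound exposure lasted between 18 and 24 h rather than exactly 24 h; 100% = carrier-treated control wells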); conditions: SK-BR-3 viability, CellTiter-Glo luminescence, at 10 µM, stronger effect = lower value
# [4] = HUVEC growth inhibition – cell-based, human, primary screen (AID 575;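 active = viability at or below 30% in both replicate assays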;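 also: 100% = median of untreated cell wells with 0.1% DMSO on each plate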); conditions: HUVEC proliferation, CellTiter-Glo luminescence, 72 h; at 10 µM; stronger effect = lower value
# [5] = H69AR cell proliferation blockers – human, duplicate replicates, primary screen (AID 580); conditions: H69AR lung tumor cells viability, ATP luminescence, 72 h; at 10 µM; stronger effect = lower value;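 also: 100% = mean luminescence of untreated wells and 0% = no signal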
# [6] = MRP1 drug-resistance reversers in H69AR cells – cell-based, doxorubicin co-treatment, pilot screen (AID 601;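 active = viability loss from added drug above about 55%, and viability with drug at most 40%, in both replicates, limit read from the data, passing the limit was not always enough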); conditions: CellTiter-Glo, 72 h, at 10 µM; for differential viability (reversal): stronger effect = higher value
# [7] = yeast transport mutant growth inhibition pilot in 384-well plates, post-Golgi transport modulator project (AID 636; in the data active = inhibition above about 31%); conditions: absorbance 615 nm, about 18 h, stronger effect = higher value
# [8] = growth suppression of yeast trafficking mutant, preliminary HTS, modulators of trafficking downstream of Golgi apparatus project, 1536-format plate, OD 615 nm (AID 637; in the data active = inhibition above about 30%); conditions: yeast transport mutant growth, absorbance 615 nm, 18 h; stronger effect = higher value
# [9] = S. cerevisiae growth inhibition in permissive medium (OD615), pilot counter-assay for S. cerevisiae lifespan shortening project, permissive growth control (AID 705;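 active = growth inhibition above 25% in both replicates, a cutoff set 3 SD above the mean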); conditions: OD615, 24 h, at 10 µM, stronger effect = higher value
# [10] = S. cerevisiae growth inhibition in restrictive medium, OD615, pilot screen, restrictive growth control, yeast lifespan reduction project (AID 706;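 active = growth inhibition above a set limit, 3 SD over mean compound inhibition, in both replicates, cut at about 43% in these data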;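 also: modified DeaD lifespan yeast strain shifted to restrictive glucose medium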); conditions: OD615, 48 h, at 10 µM, stronger effect = higher value
# [11] = doxorubicin toxicity protection in MRP-1 cells – H69AR cells, CellTiter-Glo, duplicate, MRP-1 activator project, pilot screen (AID 807;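 active = viability increase at or above a cutoff of the median across tested compounds plus 3 SD, cut at about 8.5% in these data, passing the limit was not always enough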;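 also: compound pretreatment 18-22 h then 72 h combined with doxorubicin; 0% = doxorubicin alone and 100% = vehicle without doxorubicin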); conditions: H69AR viability with doxorubicin, CellTiter-Glo luminescence; at 10 µM; stronger effect = higher value
# [12] = viability of HCT116 without oncogenic beta-catenin – human colon tumor cells, pilot screen (AID 823;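 active = cell viability at or below a set limit in both duplicate runs, the limit being the all-compound median minus 4 SD, cut at about 23% in these data, passing the limit was not always enough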;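 also: 0% = wells killed by 20 µM Hyamine and 100% = untreated DMSO cell wells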); conditions: HCT116 beta-catenin knockout viability, CellTiter-Glo, 60 h; at 10 µM; stronger effect = lower value
# [13] = viability of PTEN-null HCT116 cells – cell-based, HCT116 clonal line, CellTiter-Glo, pilot screen (AID 824;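 active = viability at or below 27.92% in each of two runs, the all-compound median minus 4 SD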;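 also: 0% = 20 µM Hyamine control and 100% = vehicle cell control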); conditions: HCT116 PTEN-deleted viability, 60 h, at 10 µM, stronger effect = lower value
# [14] = RAM pathway blockade in budding yeast – dse1pr::URA3 reporter, 5-FOA selection, pilot screen (AID 869;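 active = inhibition over a set limit, the all-compound mean plus 3 SD, in both replicate runs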;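 also: 0% = DMSO wells with no growth and 100% = 10 µM 1-NA-PP1 with full growth; RAM network block rescues cells from 5-FOA so hits raise OD615 growth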); conditions: S. cerevisiae dse1pr::URA3 5-FOA growth, OD615, 2 d; at 10 µM; stronger effect = higher value; strain carries analog-sensitive mutant Cbk1 kinase
# [15] = H69AR cells + 2 uM doxorubicin, measured here: viability with 2 uM doxorubicin, stronger effect = lower value
# [16] = H69AR cells, compound alone cytotoxicity
# Sequence of Receptor tyrosine-protein kinase erbB-2 (Homo sapiens) (P04626 whole entry, looked up): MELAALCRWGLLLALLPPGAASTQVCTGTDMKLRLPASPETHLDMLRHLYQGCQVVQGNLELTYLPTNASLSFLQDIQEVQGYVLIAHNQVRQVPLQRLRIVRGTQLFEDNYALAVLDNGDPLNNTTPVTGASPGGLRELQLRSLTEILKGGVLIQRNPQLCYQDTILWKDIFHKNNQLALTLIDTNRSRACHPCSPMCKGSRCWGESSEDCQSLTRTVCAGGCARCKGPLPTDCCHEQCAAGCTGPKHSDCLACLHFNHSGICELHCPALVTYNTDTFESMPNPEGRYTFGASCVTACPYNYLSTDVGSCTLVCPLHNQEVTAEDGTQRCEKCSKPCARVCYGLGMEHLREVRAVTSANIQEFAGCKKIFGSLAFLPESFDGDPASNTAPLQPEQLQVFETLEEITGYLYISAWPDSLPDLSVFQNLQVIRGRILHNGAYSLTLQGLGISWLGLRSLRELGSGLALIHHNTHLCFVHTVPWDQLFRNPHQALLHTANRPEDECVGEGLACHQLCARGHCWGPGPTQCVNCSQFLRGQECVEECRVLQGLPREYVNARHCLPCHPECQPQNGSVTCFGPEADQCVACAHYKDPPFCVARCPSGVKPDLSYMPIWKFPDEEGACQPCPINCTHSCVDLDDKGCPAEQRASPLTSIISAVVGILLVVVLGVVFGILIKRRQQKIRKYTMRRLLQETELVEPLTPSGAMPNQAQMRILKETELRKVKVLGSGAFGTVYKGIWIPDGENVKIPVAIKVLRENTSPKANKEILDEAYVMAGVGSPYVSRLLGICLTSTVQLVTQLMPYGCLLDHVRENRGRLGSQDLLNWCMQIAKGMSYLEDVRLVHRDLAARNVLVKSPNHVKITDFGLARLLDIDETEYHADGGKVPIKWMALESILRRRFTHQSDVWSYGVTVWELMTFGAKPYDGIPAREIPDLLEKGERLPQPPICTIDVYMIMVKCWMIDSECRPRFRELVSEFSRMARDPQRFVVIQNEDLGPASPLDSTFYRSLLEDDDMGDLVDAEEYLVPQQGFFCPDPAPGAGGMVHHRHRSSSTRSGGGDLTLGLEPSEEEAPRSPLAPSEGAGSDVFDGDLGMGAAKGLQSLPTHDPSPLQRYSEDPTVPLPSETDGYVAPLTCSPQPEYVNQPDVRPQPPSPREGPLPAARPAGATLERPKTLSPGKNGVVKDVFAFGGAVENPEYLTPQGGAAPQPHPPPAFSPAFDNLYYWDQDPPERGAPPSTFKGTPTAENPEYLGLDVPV
Structure (SMILES),viability [1] [%],Her2 level [2],viability [3],viability [4],viability [5],differential viability (reversal) ([6]; H69AR cells + 2 uM doxorubicin),"viability [6, 15] [%]","viability [6, 16] [%]",inhibition [7],inhibition [8],growth inhibition [9],growth inhibition [10],viability increase [11],viability [12],viability [13],inhibition [14]
Cc1ccc(S(=O)(=O)CC2CSc3nnc(C)c(=O)n32)cc1 (stereo unspecified),136,112% (inactive),136% (inactive),125% (inactive),88% (inactive),2.67% (inactive),85.4,88,-5.26% (inactive),1.17% (inactive),–,–,–,–,–,–
Cc1ccccc1OCc1nc2ccccc2c(=O)n1/N=C/c1ccco1,102,100% (inactive),102% (inactive),71% (inactive),104% (inactive),8.3% (inactive),95.3,104,0.53% (inactive),-2.9% (inactive),–,–,–,–,–,–
CC(=O)NCc1ccc(C(=O)CSc2nnc(-c3ccncc3)n2Cc2ccccc2)o1,99.5,92.5% (inactive),99.5% (inactive),97% (inactive),97.1% (inactive),9.33% (inactive),87.8,97.1,-5% (inactive),10.3% (inactive),–,–,–,–,–,–
O=C(CC(Cc1ccccc1)C(=O)O)NCCc1ccc2c(c1)OCO2 (stereo unspecified),90.5,122% (inactive),90.5% (inactive),92% (inactive),100% (inactive),19.3% (inactive),80.8,100,-3.82% (inactive),-7.17% (inactive),–,–,–,–,–,–
O=C(N1CCN(c2ccccc2F)CC1)C12CC3CC(CC(C3)C1)C2,88.5,87.5% (inactive),88.5% (inactive),93.7% (inactive),89.9% (inactive),-8.84% (inactive),98.7,89.9,-5.6% (inactive),3.97% (inactive),–,–,–,–,–,–
Cc1nc2sc(C(c3cccc(F)c3)N3CCN(C(=O)c4ccco4)CC3)c(O)n2n1 (stereo unspecified),94,109% (inactive),94% (inactive),120% (inactive),99.3% (inactive),2.58% (inactive),96.7,99.3,-5% (inactive),-9.83% (inactive),–,–,–,–,–,–
CCn1c(SCC(=O)Nc2ccc3c(c2)OCO3)nc2c(c1=O)SC(C)C2 (stereo unspecified),92.5,102% (inactive),92.5% (inactive),81% (inactive),84.7% (inactive),1.51% (inactive),83.2,84.7,-4.67% (inactive),-2% (inactive),-7.09% (inactive),-23.1% (inactive),-2.42% (inactive),99.9% (inactive),96.8% (inactive),1.63% (inactive)
Cc1ccc(C)c(N2CCN(Cc3nnnn3C3CCCCC3)CC2)c1,94,91% (inactive),94% (inactive),78.1% (inactive),71% (inactive),-9.05% (inactive),80,71,-3.25% (inactive),3.49% (inactive),–,–,–,–,–,–
CCCS(=O)(=O)C(=C1Nc2ccccc2N1)S(=O)(=O)CCC,105,97.5% (inactive),105% (inactive),93.4% (inactive),103% (inactive),12.9% (inactive),89.8,103,-5.68% (inactive),4.13% (inactive),–,–,–,–,–,–
COC(=O)c1ccnc(/C=N/O)c1,95,76% (inactive),95% (inactive),99.8% (inactive),88.1% (inactive),7.13% (inactive),81,88.1,-3.92% (inactive),2.7% (inactive),–,–,–,–,–,–
O=C(NC1CCCCC1)C(c1ccco1)N(Cc1cccnc1)C(=O)C1COc2ccccc2O1 (stereo unspecified),100,84.5% (inactive),100% (inactive),91.4% (inactive),81.1% (inactive),-7.03% (inactive),88.1,81.1,-2.24% (inactive),2.13% (inactive),–,–,–,–,–,–
O=C(Nc1cccc2ncccc12)c1ccc2c(c1)OCCO2,84,104% (inactive),84% (inactive),100% (inactive),104% (inactive),11.7% (inactive),92.1,104,-1.17% (inactive),-3% (inactive),–,–,–,–,–,–
O=C(COc1ccc(S(=O)(=O)N2CCCC2)cc1Cl)NC1CC1,126,108% (inactive),126% (inactive),112% (inactive),101% (inactive),7.76% (inactive),93.2,101,-5.68% (inactive),3.67% (inactive),–,–,–,–,–,–
COc1cc(C(N)=O)ccc1OCc1ccccc1,86,83.5% (inactive),86% (inactive),91.6% (inactive),98.7% (inactive),8% (inactive),90.8,98.7,-1.45% (inactive),-7.14% (inactive),–,–,–,–,–,–
Cc1cccc(OCC(=O)N2CCC(c3ccccc3)C2)c1 (stereo unspecified),104,112% (inactive),104% (inactive),98% (inactive),92.8% (inactive),1.84% (inactive),90.9,92.8,-4.05% (inactive),-1.83% (inactive),-17.9% (inactive),-6.05% (inactive),-0.58% (inactive),83% (inactive),83.7% (inactive),0.225% (inactive)
CC(=O)N(CCc1ccccc1C)Cc1cc2cc3c(cc2[nH]c1=O)OCO3,99,85.5% (inactive),99% (inactive),90.1% (inactive),91.2% (inactive),-2.76% (inactive),93.9,91.2,-2.03% (inactive),4.44% (inactive),–,–,–,–,–,–
Clc1ccc(C2Nc3ccccc3-n3cccc32)cc1 (stereo unspecified),92,82% (inactive),92% (inactive),60.8% (inactive),66.7% (inactive),-9.2% (inactive),75.9,66.7,-3.87% (inactive),7% (inactive),-26% (inactive),-13.6% (inactive),-4.67% (inactive),82.8% (inactive),81.3% (inactive),3.41% (inactive)
Cc1csc(NC(=O)CSc2nnc(Cc3cccn3C)n2-c2ccc(F)cc2)n1,77.5,94% (inactive),77.5% (inactive),84.8% (inactive),89.8% (inactive),1.05% (inactive),88.8,89.8,4.67% (inactive),-1.64% (inactive),-9.58% (inactive),-0.31% (inactive),-2.25% (inactive),94% (inactive),95.5% (inactive),4.11% (inactive)
CSc1nc2ccc(Nc3nc(N4CCOCC4)nc(N4CCOCC4)n3)cc2s1,62.5,106% (inactive),62.5% (inactive),18.5% (active),56.8% (inactive),-3.63% (inactive),60.5,56.8,3.08% (inactive),-0.5% (inactive),-4.93% (inactive),-5.7% (inactive),-5.72% (inactive),68% (inactive),66.5% (inactive),1.97% (inactive)
COc1ccc(/C=N/n2cnnc2SCc2ccc(OC)cc2)cc1,83.5,90.5% (inactive),83.5% (inactive),87.6% (inactive),89.9% (inactive),-6.8% (inactive),96.7,89.9,0% (inactive),4% (inactive),4.08% (inactive),30.7% (inactive),3.56% (inactive),90.6% (inactive),93.9% (inactive),2.4% (inactive)
O=C(CCNC(=O)Cn1ccc2ccccc2c1=O)NCCN1CCN(c2ccccc2F)CC1,96,92% (inactive),96% (inactive),99.2% (inactive),88.1% (inactive),9.11% (inactive),79,88.1,-4.87% (inactive),-1.45% (inactive),–,–,–,–,–,–
COc1ccc(CCNC(=O)CSc2nnc(CNc3ccc(Cl)cc3)o2)cc1OC,112,89% (inactive),112% (inactive),60.5% (inactive),84.3% (inactive),-6.59% (inactive),90.9,84.3,-0.65% (inactive),-4.29% (inactive),–,–,–,–,–,–
CCOC(=O)C1=C(N)OC2=C(C(=O)CC(C)(C)C2)C1c1ccoc1 (stereo unspecified),80,107% (inactive),80% (inactive),112% (inactive),96.3% (inactive),8.7% (inactive),87.7,96.3,-5.53% (inactive),-8.33% (inactive),–,–,–,–,–,–
CCOC(=O)c1cc2ccc(OC)c(OC)c2c(=O)s1,98.5,94% (inactive),98.5% (inactive),83.9% (inactive),83.5% (inactive),-0.1% (inactive),83.6,83.5,0.78% (inactive),-7% (inactive),–,–,–,–,–,–
CCOCC(=O)Nc1nc2ccc(OC)cc2s1,107,102% (inactive),107% (inactive),93.9% (inactive),90.4% (inactive),8.94% (inactive),81.5,90.4,0.79% (inactive),5.57% (inactive),–,–,–,–,–,–
Cc1ccccc1NS(=O)(=O)c1cc(C(=O)N2CCCC2)ccc1C,108,91.5% (inactive),108% (inactive),82.9% (inactive),84.2% (inactive),-4.14% (inactive),88.4,84.2,-5.14% (inactive),-8.25% (inactive),–,–,–,–,–,–
O=C1CN(C(=O)COC(=O)C23CC4CC(CC(O)(C4)C2)C3)c2ccccc2N1,115,85.5% (inactive),115% (inactive),104% (inactive),96.6% (inactive),10.6% (inactive),86.1,96.6,-7.97% (inactive),3.65% (inactive),–,–,–,–,–,–
